# Results as given in PMC7862700, “An all-to-all approach to the identification of sequence-specific readers for epigenetic DNA modifications on cytosine”.
# Experiments:
# Experiment in all cases: DAPPL (digital affinity profiling via proximity ligation, sequencing); 10 mM Tris-HCl pH 7.5, 50 mM NaCl, 1 mM DTT, 4% glycerol, room temperature, 30 min; GST-TFs on glutathione beads, 16-mer random dsDNA library, 0.1% formaldehyde crosslink after washing; high values mean tight binding
# FEV = target: T1, FEV (Homo sapiens, UniProt Q99581 1-238); settings: protein: recombinant; tags: N-terminal GST; dsDNA, one strand shown
# T1 sequence: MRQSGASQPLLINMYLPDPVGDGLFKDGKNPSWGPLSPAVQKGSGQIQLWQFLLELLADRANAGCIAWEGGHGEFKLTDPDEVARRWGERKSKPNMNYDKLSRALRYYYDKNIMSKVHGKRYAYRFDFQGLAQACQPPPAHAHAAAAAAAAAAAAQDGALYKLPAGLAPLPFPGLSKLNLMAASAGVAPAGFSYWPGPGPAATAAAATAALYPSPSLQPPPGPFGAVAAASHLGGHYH
# Outline: (§1)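 After expression in yeast as GST fusions, human transcription factors were bound to glutathione beads, DNA-barcoded and mixed with a tag-only sample. The pools were incubated with 200 nmole of a 16-mer random double-stranded DNA library in Tris/NaCl/DTT/glycerol buffer (30 min, room temperature), washed and crosslinked with 0.1% formaldehyde. Proximity ligation with BsaI/T4 ligase ran for 1 h at 37 °C, before PCR amplification and sequencing on an Illumina NextSeq500. Binding signal is a hexamer's read frequency for a factor divided by its frequency for the tag-only sample.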
# ETV5 = ETV5 (Homo sapiens, UniProt P41161 1-510); settings: protein: recombinant; tags: N-terminal GST; dsDNA, one strand shown
# ETV5, sequence (P41161 whole entry): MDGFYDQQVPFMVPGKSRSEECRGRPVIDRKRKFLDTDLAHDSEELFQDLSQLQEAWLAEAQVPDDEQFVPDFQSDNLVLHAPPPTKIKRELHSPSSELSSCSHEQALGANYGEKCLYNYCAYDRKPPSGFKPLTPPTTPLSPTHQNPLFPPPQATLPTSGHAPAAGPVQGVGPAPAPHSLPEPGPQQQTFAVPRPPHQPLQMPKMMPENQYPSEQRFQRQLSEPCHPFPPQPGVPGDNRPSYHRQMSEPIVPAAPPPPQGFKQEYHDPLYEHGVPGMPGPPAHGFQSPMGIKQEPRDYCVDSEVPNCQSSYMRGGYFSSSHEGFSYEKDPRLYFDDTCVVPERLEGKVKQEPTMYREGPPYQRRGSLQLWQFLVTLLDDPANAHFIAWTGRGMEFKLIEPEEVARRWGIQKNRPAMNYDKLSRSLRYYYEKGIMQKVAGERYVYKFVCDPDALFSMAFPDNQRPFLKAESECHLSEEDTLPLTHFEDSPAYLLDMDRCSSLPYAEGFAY
# Outline: as §1
# HSF1 = HSF1 (Homo sapiens, UniProt Q00613 1-529); settings: protein: recombinant; tags: N-terminal GST; chain copies: 3; dsDNA, one strand shown
# HSF1, sequence (Q00613 whole entry): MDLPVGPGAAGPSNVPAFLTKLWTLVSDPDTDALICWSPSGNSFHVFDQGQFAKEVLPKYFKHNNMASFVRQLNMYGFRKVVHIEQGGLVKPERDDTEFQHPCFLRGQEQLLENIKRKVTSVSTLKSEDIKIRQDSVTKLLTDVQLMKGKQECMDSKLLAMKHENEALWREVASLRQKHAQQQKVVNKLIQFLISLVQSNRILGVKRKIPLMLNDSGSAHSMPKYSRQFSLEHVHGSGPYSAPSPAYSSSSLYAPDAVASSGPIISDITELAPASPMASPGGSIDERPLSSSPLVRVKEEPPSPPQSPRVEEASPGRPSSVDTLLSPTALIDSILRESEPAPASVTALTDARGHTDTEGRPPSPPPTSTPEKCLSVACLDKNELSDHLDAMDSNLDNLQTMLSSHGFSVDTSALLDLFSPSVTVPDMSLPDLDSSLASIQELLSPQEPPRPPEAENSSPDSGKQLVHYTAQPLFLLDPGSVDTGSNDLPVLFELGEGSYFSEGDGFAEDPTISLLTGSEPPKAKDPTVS
# Outline: as §1
# SPIC = target: T2, SPIC (Homo sapiens, UniProt Q8N5J4 1-248); settings: protein: recombinant; tags: N-terminal GST; dsDNA, one strand shown
# T2 sequence: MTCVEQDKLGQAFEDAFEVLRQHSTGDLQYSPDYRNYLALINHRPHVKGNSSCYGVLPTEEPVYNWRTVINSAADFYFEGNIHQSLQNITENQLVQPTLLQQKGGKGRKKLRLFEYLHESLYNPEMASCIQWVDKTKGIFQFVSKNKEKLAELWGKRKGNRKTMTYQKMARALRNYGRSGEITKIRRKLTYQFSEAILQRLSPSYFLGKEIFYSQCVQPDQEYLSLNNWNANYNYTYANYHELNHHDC
# Outline: as §1
# ELF4 = ELF4 (Homo sapiens, UniProt Q99607 1-663); settings: protein: recombinant; tags: N-terminal GST; dsDNA, one strand shown
# ELF4, sequence (Q99607 whole entry): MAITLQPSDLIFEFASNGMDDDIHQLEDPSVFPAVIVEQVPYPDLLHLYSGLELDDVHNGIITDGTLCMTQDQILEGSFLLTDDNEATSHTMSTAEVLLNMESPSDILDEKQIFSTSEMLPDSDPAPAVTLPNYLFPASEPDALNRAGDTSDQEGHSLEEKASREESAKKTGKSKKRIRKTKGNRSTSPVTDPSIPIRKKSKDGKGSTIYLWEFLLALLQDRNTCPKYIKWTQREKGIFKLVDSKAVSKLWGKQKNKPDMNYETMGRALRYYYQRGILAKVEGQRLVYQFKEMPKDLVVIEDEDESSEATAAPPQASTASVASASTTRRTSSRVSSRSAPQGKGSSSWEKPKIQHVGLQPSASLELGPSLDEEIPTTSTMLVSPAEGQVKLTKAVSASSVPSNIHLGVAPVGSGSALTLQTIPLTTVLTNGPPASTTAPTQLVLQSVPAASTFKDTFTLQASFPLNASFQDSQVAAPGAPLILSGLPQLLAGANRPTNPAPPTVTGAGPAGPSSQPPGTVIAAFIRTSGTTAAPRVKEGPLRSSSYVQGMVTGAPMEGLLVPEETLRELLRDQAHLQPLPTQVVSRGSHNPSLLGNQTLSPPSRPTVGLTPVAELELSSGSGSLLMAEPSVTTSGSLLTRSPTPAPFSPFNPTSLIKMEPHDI
# Outline: as §1
# ELK4 = target: T3, ELK4 (Homo sapiens, UniProt P28324-2 1-405); settings: protein: recombinant; tags: N-terminal GST; dsDNA, one strand shown
# T3 sequence: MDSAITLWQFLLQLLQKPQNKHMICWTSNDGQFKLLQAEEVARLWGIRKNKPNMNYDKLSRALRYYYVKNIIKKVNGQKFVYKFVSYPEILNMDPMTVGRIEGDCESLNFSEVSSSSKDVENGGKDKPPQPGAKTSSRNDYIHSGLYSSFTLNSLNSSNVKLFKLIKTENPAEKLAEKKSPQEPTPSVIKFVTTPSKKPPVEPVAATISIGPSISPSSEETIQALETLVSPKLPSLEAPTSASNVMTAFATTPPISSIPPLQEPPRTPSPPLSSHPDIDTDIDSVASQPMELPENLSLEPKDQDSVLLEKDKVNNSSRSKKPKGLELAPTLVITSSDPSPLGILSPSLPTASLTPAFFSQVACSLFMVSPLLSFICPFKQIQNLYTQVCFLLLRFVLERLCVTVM
# Outline: as §1
# ETV2 = target: T4, ETV2 (Homo sapiens, UniProt O00321 1-342); settings: protein: recombinant; tags: N-terminal GST; dsDNA, one strand shown
# T4 sequence: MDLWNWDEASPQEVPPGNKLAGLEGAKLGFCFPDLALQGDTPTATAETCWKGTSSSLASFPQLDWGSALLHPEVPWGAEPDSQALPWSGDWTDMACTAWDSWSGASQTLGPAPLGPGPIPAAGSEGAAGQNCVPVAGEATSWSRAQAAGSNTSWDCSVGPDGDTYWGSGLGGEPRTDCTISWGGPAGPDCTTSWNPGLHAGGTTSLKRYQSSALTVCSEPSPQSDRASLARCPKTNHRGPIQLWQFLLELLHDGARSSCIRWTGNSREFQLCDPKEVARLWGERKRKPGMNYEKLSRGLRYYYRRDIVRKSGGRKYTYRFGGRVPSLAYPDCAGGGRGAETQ
# Outline: as §1
# ELF3 = target: T5, ELF3 (Homo sapiens, UniProt P78545 1-371); settings: protein: recombinant; tags: N-terminal GST; dsDNA, one strand shown
# T5 sequence: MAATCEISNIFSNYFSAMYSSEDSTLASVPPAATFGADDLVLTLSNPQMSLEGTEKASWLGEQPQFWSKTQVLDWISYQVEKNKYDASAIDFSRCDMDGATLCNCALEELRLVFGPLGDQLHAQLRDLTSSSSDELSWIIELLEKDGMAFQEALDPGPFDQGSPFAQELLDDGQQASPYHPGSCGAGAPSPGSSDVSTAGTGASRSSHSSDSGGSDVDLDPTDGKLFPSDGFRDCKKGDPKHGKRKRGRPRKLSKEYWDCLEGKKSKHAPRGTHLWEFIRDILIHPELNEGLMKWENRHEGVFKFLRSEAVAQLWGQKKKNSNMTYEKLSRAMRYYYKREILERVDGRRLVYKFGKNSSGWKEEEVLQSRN
# Outline: as §1
# CRX = CRX (Homo sapiens, UniProt O43186 1-299); settings: protein: recombinant; tags: N-terminal GST; dsDNA, one strand shown
# CRX, sequence (O43186 whole entry): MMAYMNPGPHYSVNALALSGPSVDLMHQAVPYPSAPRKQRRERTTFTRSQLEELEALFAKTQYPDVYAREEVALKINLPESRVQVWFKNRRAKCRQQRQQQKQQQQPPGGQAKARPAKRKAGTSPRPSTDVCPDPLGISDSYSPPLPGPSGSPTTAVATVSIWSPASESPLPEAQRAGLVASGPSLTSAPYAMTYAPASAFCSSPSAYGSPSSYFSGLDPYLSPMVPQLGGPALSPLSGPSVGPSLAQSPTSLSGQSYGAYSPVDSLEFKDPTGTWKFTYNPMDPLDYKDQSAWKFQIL
# Outline: as §1
# ETV1 = ETV1 (Homo sapiens, UniProt P50549 1-477); settings: protein: recombinant; tags: N-terminal GST; dsDNA, one strand shown
# ETV1, sequence (P50549 whole entry): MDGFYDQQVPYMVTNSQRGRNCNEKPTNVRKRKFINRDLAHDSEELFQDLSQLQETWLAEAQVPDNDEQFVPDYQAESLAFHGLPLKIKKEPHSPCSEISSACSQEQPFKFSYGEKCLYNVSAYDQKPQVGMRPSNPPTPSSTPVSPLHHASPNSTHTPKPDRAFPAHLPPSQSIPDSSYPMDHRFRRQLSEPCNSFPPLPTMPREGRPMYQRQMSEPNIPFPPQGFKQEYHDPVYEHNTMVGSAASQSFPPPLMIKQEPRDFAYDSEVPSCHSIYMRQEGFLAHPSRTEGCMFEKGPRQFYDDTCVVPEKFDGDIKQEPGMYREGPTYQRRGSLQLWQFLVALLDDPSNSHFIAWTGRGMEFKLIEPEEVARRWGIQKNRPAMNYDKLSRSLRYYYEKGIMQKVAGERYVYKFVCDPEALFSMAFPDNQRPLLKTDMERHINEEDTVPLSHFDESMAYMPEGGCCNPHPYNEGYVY
# Outline: as §1
# ERF = target: T6, ERF (Homo sapiens, UniProt P50548 1-548); settings: protein: recombinant; tags: N-terminal GST; dsDNA, one strand shown
# T6 sequence: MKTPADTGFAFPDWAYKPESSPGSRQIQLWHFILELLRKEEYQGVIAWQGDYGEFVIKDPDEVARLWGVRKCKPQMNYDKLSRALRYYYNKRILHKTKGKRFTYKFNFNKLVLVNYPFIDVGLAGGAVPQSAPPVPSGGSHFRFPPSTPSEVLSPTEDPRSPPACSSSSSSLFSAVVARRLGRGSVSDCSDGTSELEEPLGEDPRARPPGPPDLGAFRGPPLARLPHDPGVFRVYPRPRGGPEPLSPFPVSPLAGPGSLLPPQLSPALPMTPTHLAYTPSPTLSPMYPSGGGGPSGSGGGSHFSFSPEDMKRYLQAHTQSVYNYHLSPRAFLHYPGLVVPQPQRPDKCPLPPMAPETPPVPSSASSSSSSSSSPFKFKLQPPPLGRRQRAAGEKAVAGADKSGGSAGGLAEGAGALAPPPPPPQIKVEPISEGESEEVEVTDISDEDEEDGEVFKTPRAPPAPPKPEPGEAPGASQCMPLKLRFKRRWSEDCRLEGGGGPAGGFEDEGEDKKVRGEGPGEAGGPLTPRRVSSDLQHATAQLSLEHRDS
# Outline: as §1
# ETV3L = target: T7, ETV3L (Homo sapiens, UniProt Q6ZN32 1-361); settings: protein: recombinant; tags: N-terminal GST; dsDNA, one strand shown
# T7 sequence: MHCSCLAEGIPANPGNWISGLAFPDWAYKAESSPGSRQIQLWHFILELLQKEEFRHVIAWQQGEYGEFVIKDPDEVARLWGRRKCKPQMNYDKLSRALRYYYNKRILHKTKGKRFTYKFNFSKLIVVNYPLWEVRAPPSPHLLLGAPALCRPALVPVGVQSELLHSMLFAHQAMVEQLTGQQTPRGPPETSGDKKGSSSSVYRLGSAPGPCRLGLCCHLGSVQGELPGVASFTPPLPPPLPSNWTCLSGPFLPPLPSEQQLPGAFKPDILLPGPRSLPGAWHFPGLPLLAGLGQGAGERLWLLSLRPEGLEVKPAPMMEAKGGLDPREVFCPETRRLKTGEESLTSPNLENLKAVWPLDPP
# Outline: as §1
# ETS2 = target: T8, ETS2 (Homo sapiens, UniProt P15036 1-469); settings: protein: recombinant; tags: N-terminal GST; dsDNA, one strand shown
# T8 sequence: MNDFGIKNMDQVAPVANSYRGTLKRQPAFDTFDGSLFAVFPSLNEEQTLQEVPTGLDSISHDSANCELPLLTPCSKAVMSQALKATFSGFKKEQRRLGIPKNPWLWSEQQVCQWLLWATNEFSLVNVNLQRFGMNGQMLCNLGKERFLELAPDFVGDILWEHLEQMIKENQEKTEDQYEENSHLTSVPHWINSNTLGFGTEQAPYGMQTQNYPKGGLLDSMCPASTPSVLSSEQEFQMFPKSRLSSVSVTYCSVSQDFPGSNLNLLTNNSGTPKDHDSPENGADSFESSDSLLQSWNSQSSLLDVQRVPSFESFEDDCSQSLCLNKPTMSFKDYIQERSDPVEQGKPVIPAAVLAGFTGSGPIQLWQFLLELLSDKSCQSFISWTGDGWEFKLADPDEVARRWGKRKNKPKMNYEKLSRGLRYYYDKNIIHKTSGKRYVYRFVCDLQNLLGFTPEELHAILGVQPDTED
# Outline: as §1
# SPDEF = target: T9, SPDEF (Homo sapiens, UniProt O95238 1-335); settings: protein: recombinant; tags: N-terminal GST; dsDNA, one strand shown
# T9 sequence: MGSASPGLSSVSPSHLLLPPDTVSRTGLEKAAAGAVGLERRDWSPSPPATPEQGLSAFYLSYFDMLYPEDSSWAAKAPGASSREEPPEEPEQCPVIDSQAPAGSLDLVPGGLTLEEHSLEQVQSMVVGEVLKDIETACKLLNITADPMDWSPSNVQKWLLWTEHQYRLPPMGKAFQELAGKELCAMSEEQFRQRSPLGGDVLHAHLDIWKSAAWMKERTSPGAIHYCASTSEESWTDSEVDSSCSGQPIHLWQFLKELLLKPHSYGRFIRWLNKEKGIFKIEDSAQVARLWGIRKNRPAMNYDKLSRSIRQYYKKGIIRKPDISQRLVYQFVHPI
# Outline: as §1
# ETV7 = target: T10, ETV7 (Homo sapiens, UniProt Q9Y603 1-341); settings: protein: recombinant; tags: N-terminal GST; dsDNA, one strand shown
# T10 sequence: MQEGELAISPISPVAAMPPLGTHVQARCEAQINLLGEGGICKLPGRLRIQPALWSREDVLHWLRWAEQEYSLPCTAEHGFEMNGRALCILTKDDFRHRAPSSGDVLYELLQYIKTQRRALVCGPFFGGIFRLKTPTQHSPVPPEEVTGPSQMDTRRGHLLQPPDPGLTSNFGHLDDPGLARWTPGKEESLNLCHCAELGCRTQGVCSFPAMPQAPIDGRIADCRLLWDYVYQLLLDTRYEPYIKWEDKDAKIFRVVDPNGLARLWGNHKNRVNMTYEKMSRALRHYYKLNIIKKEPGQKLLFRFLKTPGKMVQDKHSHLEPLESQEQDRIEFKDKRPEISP
# Outline: as §1
# ELF5 = target: T11, ELF5 (Homo sapiens, UniProt Q9UKW6-2 1-255); settings: protein: recombinant; tags: N-terminal GST; dsDNA, one strand shown
# T11 sequence: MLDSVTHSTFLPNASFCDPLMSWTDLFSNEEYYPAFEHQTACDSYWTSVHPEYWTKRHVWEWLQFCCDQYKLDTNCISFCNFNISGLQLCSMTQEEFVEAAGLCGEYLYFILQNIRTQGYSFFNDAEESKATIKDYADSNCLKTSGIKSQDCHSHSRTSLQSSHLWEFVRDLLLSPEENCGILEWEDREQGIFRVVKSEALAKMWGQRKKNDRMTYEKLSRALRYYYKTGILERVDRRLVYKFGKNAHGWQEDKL
# Outline: as §1
# ETV3 = target: T12, ETV3 (Homo sapiens, UniProt P41162-2 1-143); settings: protein: recombinant; tags: N-terminal GST; dsDNA, one strand shown
# T12 sequence: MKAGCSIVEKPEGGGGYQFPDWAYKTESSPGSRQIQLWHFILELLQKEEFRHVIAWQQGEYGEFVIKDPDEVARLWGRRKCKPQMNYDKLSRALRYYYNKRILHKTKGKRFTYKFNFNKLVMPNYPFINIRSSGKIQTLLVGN
# Outline: as §1
# ETV6 = ETV6 (Homo sapiens, UniProt P41212 1-452); settings: protein: recombinant; tags: N-terminal GST; dsDNA, one strand shown
# ETV6, sequence (P41212 whole entry): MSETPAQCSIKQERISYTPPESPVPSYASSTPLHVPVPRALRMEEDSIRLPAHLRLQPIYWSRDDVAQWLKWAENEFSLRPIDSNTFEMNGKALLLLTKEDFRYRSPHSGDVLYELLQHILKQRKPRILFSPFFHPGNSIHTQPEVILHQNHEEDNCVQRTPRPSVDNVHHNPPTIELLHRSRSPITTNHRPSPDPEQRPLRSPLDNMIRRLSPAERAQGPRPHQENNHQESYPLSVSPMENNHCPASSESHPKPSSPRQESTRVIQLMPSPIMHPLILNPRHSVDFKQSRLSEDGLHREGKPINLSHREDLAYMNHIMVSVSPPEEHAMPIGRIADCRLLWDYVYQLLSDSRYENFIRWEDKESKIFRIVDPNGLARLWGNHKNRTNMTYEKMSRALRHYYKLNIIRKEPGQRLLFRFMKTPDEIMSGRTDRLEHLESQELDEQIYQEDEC
# Outline: as §1
sequence,measurement,setting,value
CCCGCA,binding signal,FEV,"1.26 fold enrichment (6-mer frequency, TF over GST control)"
same,binding signal,ETV5,"1.27 fold enrichment (6-mer frequency, TF over GST control)"
same,binding signal,HSF1,"1.22 fold enrichment (6-mer frequency, TF over GST control)"
same,binding signal,SPIC,"1.27 fold enrichment (6-mer frequency, TF over GST control)"
same,binding signal,ELF4,"1.34 fold enrichment (6-mer frequency, TF over GST control)"
same,binding signal,ELK4,"1.35 fold enrichment (6-mer frequency, TF over GST control)"
same,binding signal,ETV2,"1.28 fold enrichment (6-mer frequency, TF over GST control)"
same,binding signal,ELF3,"1.36 fold enrichment (6-mer frequency, TF over GST control)"
same,binding signal,CRX,"1.1 fold enrichment (6-mer frequency, TF over GST control)"
same,binding signal,ETV1,"1.23 fold enrichment (6-mer frequency, TF over GST control)"
same,binding signal,ERF,"1.24 fold enrichment (6-mer frequency, TF over GST control)"
same,binding signal,ETV3L,"1.22 fold enrichment (6-mer frequency, TF over GST control)"
same,binding signal,ETS2,"1.18 fold enrichment (6-mer frequency, TF over GST control)"
same,binding signal,SPDEF,"1.27 fold enrichment (6-mer frequency, TF over GST control)"
same,binding signal,ETV7,"1.31 fold enrichment (6-mer frequency, TF over GST control)"
same,binding signal,ELF5,"1.27 fold enrichment (6-mer frequency, TF over GST control)"
same,binding signal,ETV3,"1.2 fold enrichment (6-mer frequency, TF over GST control)"
same,binding signal,ETV6,"1.25 fold enrichment (6-mer frequency, TF over GST control)"
